Consider 20 molecules from PubChem BioAssay.

Unmarked numbers belong to inactive results. For some of these results: Entries with a potency or affinity are not part of this list. Active and inactive are the calls of the source. Unless noted, no rule for the calls is given here.

Test [1] can be described thus: antimalarial activity against Dd2 strain (AID 2302;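 active = growth inhibition above 50% at the single 2 µM test dose, taken to imply half-maximal potency below 2 µM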;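 also: 0% = DMSO untreated growth and 100% = chloroquine plus artemisinin killed control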). Particulars: P. falciparum Dd2 in RBCs, LDH growth readout, 72 h; at 2 µM; active compounds read high.
Test [2] is described as follows: human hepatoma cell viability loss – ATP luminescence, cytotoxicity control for P. falciparum antimalarial project, primary screen (AID 2303;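 active = inhibition above 50%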;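 also: 0% = DMSO wells and 100% = digitonin-killed cells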). As to conditions: HepG2 viability, 24-48 h, at 10 µM, active compounds read high.
For test [3], the target named is L-lactate dehydrogenase (Plasmodium falciparum (isolate CDC / Honduras)) (UniProt Q27743). Kind of test: PfLDH activity inhibition – cell lysate, 3D7 strain, counter-screen for P. falciparum growth inhibition project (AID 2304).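 Also: 0% = vehicle and 100% = reference inhibitor.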 Particulars: P. falciparum 3D7 crude extract, LDH APAD/NBT absorbance; at 2 µM; active compounds read high. Background: A counterscreen serves to expose hits that act by an unwanted route or on another target.
Sequence of L-lactate dehydrogenase (Plasmodium falciparum (isolate CDC / Honduras)) (Q27743 whole entry, looked up): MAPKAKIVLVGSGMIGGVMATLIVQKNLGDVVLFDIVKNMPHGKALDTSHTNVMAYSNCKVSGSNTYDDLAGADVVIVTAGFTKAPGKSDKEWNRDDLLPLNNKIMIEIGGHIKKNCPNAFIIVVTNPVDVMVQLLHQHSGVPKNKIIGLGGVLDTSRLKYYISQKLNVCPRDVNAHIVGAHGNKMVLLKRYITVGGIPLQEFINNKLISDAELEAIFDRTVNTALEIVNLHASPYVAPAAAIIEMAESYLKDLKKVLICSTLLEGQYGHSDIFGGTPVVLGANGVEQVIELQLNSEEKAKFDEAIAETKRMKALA

The nature of test [4]: inhibition of 3D7 malaria parasite growth – strain 3D7 (AID 2306).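 Also: 0% = DMSO wells and 100% = chloroquine plus artemisinin control wells.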 Particulars: P. falciparum 3D7 erythrocytic growth, LDH absorbance, 72 h; at 2 µM; active compounds read high.
Test [5] addresses Calcium-dependent protein kinase 1 (Plasmodium falciparum (isolate 3D7)) (UniProt P62344). Briefly: PfCDPK1 kinase inhibitors, biochemical, TCAMS library (AID 1159585; cut-off not given, nearly all actives have IC50 up to about 0.98 µM;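 also: inhibitors leave more ATP so luminescence rises with inhibition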). As to conditions: recombinant PfCDPK1, Kinase-Glo ATP depletion luminescence. For orientation: In Kinase-Glo more light means more ATP remaining.
For test [6], the target named is Plasmodium falciparum protein kinase 6 (PK6, PF3D7_1337100) (UniProt Q8IDW1). Briefly: PfPK6 kinase inhibitors, biochemical, TCAMS library (AID 1159586). As to conditions: recombinant PfPK6, Kinase-Glo ATP depletion luminescence.
Sequence of Plasmodium falciparum protein kinase 6 (PK6, PF3D7_1337100) (Q8IDW1 1-305): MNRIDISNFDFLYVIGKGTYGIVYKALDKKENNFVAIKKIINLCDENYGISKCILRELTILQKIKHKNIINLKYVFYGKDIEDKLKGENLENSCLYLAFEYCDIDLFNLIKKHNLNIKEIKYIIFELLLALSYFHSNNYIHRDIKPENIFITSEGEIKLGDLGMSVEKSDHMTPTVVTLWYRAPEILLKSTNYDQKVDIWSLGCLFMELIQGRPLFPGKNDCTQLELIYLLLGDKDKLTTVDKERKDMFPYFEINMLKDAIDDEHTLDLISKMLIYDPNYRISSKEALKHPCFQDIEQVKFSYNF
Test [7] has as its target Protein kinase 7 (PK7), Plasmodium falciparum 3D7 (PF3D7_0213400) (UniProt Q7YTF7). Kind of test: inhibition of Plasmodium PK7 catalytic activity – biochemical, TCAMS antimalarial set, Kinase-Glo luminescence (AID 1159587). Particulars: recombinant PfPK7, Kinase-Glo ATP depletion luminescence.
Test [8] deals with Calcium-dependent protein kinase 4 (Plasmodium falciparum (isolate 3D7)) (UniProt Q8IBS5). Kind of test: PfCDPK4 kinase inhibitors, biochemical, TCAMS library (AID 1159588; cut-off not given, nearly all actives have IC50 up to about 0.91 µM). As to conditions: recombinant PfCDPK4, Kinase-Glo ATP depletion luminescence.
Sequence of Calcium-dependent protein kinase 4 (Plasmodium falciparum (isolate 3D7)) (Q8IBS5 whole entry, looked up): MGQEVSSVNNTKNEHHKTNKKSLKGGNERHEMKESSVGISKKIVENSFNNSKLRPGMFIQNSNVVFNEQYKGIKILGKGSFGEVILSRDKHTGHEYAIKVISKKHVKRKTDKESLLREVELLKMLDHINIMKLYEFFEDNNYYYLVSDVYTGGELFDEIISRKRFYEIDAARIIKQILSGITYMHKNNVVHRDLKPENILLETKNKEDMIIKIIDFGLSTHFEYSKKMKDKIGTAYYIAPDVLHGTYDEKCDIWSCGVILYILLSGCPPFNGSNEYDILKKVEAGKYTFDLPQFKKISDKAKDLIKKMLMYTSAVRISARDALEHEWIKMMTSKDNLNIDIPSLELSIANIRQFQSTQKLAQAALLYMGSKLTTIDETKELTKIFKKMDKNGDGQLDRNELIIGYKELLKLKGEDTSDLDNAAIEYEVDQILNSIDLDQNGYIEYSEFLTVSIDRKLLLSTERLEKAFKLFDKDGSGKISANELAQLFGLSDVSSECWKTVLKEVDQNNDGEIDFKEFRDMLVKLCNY

Sequence of Calcium-dependent protein kinase 1 (Plasmodium falciparum (isolate 3D7)) (P62344 whole entry, looked up): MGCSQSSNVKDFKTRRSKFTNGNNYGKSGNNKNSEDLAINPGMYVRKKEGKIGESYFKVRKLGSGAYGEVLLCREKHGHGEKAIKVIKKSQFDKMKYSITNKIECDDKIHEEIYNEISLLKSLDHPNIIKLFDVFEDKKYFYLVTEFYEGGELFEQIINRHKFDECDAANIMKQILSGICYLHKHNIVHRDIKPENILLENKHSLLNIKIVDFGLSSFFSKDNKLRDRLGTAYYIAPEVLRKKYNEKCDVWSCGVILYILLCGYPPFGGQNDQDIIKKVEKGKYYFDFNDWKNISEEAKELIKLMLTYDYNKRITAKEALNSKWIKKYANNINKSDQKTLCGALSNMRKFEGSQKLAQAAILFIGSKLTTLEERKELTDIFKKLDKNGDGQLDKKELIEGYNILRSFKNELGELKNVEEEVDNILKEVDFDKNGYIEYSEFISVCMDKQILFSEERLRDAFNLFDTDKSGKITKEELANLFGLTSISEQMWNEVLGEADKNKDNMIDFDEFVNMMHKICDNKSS
Sequence of Protein kinase 7 (PK7), Plasmodium falciparum 3D7 (PF3D7_0213400) (Q7YTF7 1-343): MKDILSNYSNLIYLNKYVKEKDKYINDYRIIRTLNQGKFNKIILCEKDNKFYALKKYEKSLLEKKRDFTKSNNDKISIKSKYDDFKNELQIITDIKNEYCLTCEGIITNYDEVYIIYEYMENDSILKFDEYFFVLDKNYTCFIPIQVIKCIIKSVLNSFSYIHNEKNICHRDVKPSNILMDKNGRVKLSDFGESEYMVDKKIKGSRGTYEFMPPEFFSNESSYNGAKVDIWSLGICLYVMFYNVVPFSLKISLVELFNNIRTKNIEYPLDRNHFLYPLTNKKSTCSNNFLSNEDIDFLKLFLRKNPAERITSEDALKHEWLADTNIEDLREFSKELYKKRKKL

For `COc1cc2c(cc1O)[C@@H]1[C@H](O)[C@@H](O)C=C3CCN(C2)[C@H]31`, the growth inhibition was 31% in test [1] and 90% (active) in test [4]. Further, the inhibition – broadly, the drop in the measured response relative to a control, in per cent – was 18% in test [2] and 3% in test [3]. Moreover, the outcome in test [5], in test [6], in test [7] and in test [8] was inactive.
In the case of `O=C(N[C@@H](CC1CCCCC1)C(=O)NCc1cccc(C(F)(F)F)c1)c1ccc(O)c(-c2ccc(Cl)c(Cl)c2)c1`, the growth inhibition in test [1] is 100% (active); in test [4], 98% (active). Moreover, the inhibition in test [2] was -5%; in test [3], 5%. Further, the result in test [5], in test [6], in test [7] and in test [8] was inactive.
Turning to `OCC(CO)(CO)NCc1ccc2c3c(cccc13)-c1ccccc1-2`, the growth inhibition is 76% (active) in test [1] and 87% (active) in test [4]. The results for the inhibition in test [2] and in test [3] were 73% (active) and 0%, respectively. Further, the result in test [5], in test [6], in test [7] and in test [8] was inactive.
Turning to `COc1cc(C(=O)NCCCN2CCN(c3cccc(Cl)c3)CC2)ccc1-c1nc2cc(Cl)c(F)cc2[nH]1`, the values for the growth inhibition in test [1] and in test [4] were 81% (active) and 100% (active), respectively. Further, the inhibition in test [2] is 15%; in test [3], 0%. The outcome in test [5], in test [6], in test [7] and in test [8] was inactive.
Turning to `CN1CCN(Cc2ccc(-c3cc4c(Nc5ccc(OCc6cccc(F)c6)c(Cl)c5)ncnc4s3)[nH]2)CC1`, the growth inhibition in test [1] is 99% (active); in test [4] it was 101% (active). In addition, the inhibition in test [2] was 23%; in test [3], 2%. For the same molecule, the result in test [5], in test [6], in test [7] and in test [8] was inactive.
Turning to `O=C(NCCN1CCCc2ccccc21)C1CCN(c2nc(-c3ccc(Cl)cc3)no2)CC1`, the growth inhibition in test [1] is 62% (active); in test [4] it was 86% (active). Further, the values for the inhibition in test [2] and in test [3] were 11% and -1%, respectively. The result in test [5], in test [6], in test [7] and in test [8] was inactive.
With `COc1ccccc1CNC(=O)c1cc(C2CC2)nc2c1cnn2C(C)C`, the figures for the growth inhibition in test [1] and in test [4] were 92% (active) and 94% (active), respectively. For the same molecule, the inhibition in test [2] was 47%; in test [3], 5%. Also, the outcome in test [5], in test [6], in test [7] and in test [8] was inactive.
As to `Nc1nccc2ccc(-c3ccsc3)cc12`, the growth inhibition is 89% (active) in test [1] and 100% (active) in test [4]. For the same molecule, the inhibition in test [2] is 38%; in test [3] it was 4%. The result in test [5], in test [6], in test [7] and in test [8] was inactive.
Turning to `CC(C)c1ccc(NC(=O)c2ccc(CN3CCCN(Cc4cccc(Cl)c4)CC3)cc2)cc1`, the growth inhibition in test [1] was 12%; in test [4] it was 90% (active). Further, the inhibition is 45% in test [2] and 5% in test [3]. Besides, the result in test [5], in test [6], in test [7] and in test [8] was inactive.
`Cc1cc(NN=Cc2ccccc2F)c2cc(C(F)(F)F)ccc2n1`: the growth inhibition in test [1] was 67% (active); in test [4] it was 102% (active). Also, the inhibition in test [2] is 5%; in test [3], 2%. In addition, the result in test [5], in test [6], in test [7] and in test [8] was inactive.
As for `Cc1ccc(NC(C)C(=O)Nc2ccccc2)cc1S(=O)(=O)N1CCCCCC1` (stereo not given), the growth inhibition in test [1] is 97% (active); in test [4], 99% (active). The inhibition was 12% in test [2] and -4% in test [3]. The result in test [5], in test [6], in test [7] and in test [8] was inactive.
As to `CCCCCc1cc(O)c2c(c1)OC(C)(C)C=C2C1=CCN(Cc2ccsc2)CC1`, the figures for the growth inhibition in test [1] and in test [4] were 48% and 98% (active), respectively. Further, the inhibition in test [2] was 20%; in test [3] it was -1%. Besides, the outcome in test [5], in test [6], in test [7] and in test [8] was inactive.
Take `O=C(/C=C/c1ccc(Cl)c(Cl)c1)N1CCC(CCN2CCC(c3c[nH]c4cc5c(cc34)OCO5)CC2)CC1`: the growth inhibition is 65% (active) in test [1] and 99% (active) in test [4]. Further, the inhibition was 46% in test [2] and -4% in test [3]. In addition, the result in test [5], in test [6], in test [7] and in test [8] was inactive.
For `OCCc1ccc(Nc2nccc(-c3nnc4ccccn34)n2)cc1`, the growth inhibition in test [1] is 46%; in test [4], 93% (active). The inhibition was 63% (active) in test [2] and 6% in test [3]. The outcome in test [5], in test [6], in test [7] and in test [8] was inactive.
As for `CC(=O)c1ccc2c(c1)CCN(CCC1CCC(NC(=O)c3cc4ccccc4[nH]3)CC1)CC2` (stereo not given), the figures for the growth inhibition in test [1] and in test [4] were 47% and 86% (active), respectively. Further, the inhibition in test [2] is 64% (active); in test [3] it was 2%. The outcome in test [5], in test [6], in test [7] and in test [8] was inactive.
For `O=C(CSc1nccn1C1CCCC1)Nc1cc(C(F)(F)F)ccc1Cl`, the growth inhibition is 94% (active) in test [1] and 96% (active) in test [4]. Also, the inhibition is -4% in test [2] and -2% in test [3]. The result in test [5], in test [6], in test [7] and in test [8] was inactive.
For `NC(=O)c1cc2nc(NC3CCC3)nc(Nc3cccc4[nH]ncc34)c2[nH]1`, the figures for the growth inhibition in test [1] and in test [4] were 62% (active) and 100% (active), respectively. In addition, the inhibition is 9% in test [2] and 4% in test [3]. The result in test [5], in test [6], in test [7] and in test [8] was inactive.
As to `Cc1cc(NC(=O)NCCN2CCC(NS(=O)(=O)c3ccc(C(F)(F)F)cc3)C2)c2ccccc2n1` (stereo not given), the growth inhibition in test [1] was 39%; in test [4] it was 96% (active). In addition, the inhibition in test [2] was 15%; in test [3] it was -3%. Also, the outcome in test [5], in test [6], in test [7] and in test [8] was inactive.
Regarding `CCN(C(=O)NC)[C@@H]1c2cc(C#N)ccc2OC(C)(C)[C@H]1O`, the figures for the growth inhibition in test [1] and in test [4] were 2% and 96% (active), respectively. Moreover, the inhibition was 3% in test [2] and -8% in test [3]. For the same molecule, the result in test [5], in test [6], in test [7] and in test [8] was inactive.
Turning to `O=C(N[C@@H](Cc1ccccc1)C(=O)NCCN1CCCCC1)c1ccc(O)c(-c2cccc(C(F)(F)F)c2)c1`, the growth inhibition in test [1] was 3%; in test [4] it was 92% (active). The inhibition in test [2] was 0%; in test [3] it was 7%. Moreover, the outcome in test [5], in test [6], in test [7] and in test [8] was inactive.
